# Shown are actives, neighbours in structure and some others; about 2.4% of the full set was active somewhere.
# A3A deaminase = APOBEC3A ssDNA deaminase inhibitors, primary screen, selectivity assay for APOBEC3G inhibitor project, biochemical, FAM/TAMRA oligo cleavage fluorescence; DNA dC->dU-editing enzyme APOBEC-3A (Homo sapiens), P31941; recombinant A3A, FAM/TAMRA ssDNA deamination fluorescence; inhibition, % at 20 µM; actives 0.41% (n = 330,000); AID 493011, 2011;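 active means at least 40% inhibition at 20 µM here, with at most 30% in a related deaminase screen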
# ADAM17 inh = ADAM17 inhibitors, primary screen, biochemical, QFRET; actives 0.83% (n = 370,000); recombinant ADAM17, EDANS/DABCYL FRET peptide cleavage; inhibition, % at 6.95 µM; Disintegrin and metalloproteinase domain-containing protein 17 (Homo sapiens), P78536;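 active means inhibition above the mean of compounds lying between control limits plus 3 SD, set per campaign, cut at about 8.5% in these data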
# CendR NRP1 mod = modulators of CendR peptide binding to NRP-1, primary screen, biochemical, fluorescence polarization, uHTS | Neuropilin-1 (Homo sapiens), O14786 | FAM-RPARPAR peptide binding to NRP-1 | inhibition, % at 25 µM | actives 0.85% (n = 360,000) | AID 602438, 2012;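 active means inhibition or corrected inhibition above about 18%, plus a signal ratio from 0.5 to 1.5, limit read from the data, passing the limit was not always enough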
# A3G deaminase = APOBEC3G DNA deaminase inhibitors, primary screen, biochemical, fluorescence, single-stranded DNA substrate, uHTS; DNA dC->dU-editing enzyme APOBEC-3G (Homo sapiens), Q9HC16; recombinant A3G, ssDNA deamination FAM/TAMRA fluorescence; inhibition, % at 20 µM; actives 0.28% (n = 330,000); AID 493012, 2011;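 active means inhibition of at least 40% at 20 µM, with no more than 30% in the related APOBEC3A deaminase screen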
# ADAM10 inh = human ADAM10 inhibitors, primary screen, biochemical, QFRET, HTS | recombinant ADAM10, EDANS/DABCYL FRET peptide cleavage, 3 h | inhibition, % at 7 µM | AID 720582, 2013 | actives 0.62% (n = 370,000) | Disintegrin and metalloproteinase domain-containing protein 10 (Homo sapiens), O14672;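 active means inhibition above a per-campaign cutoff equal to the mean of compounds falling between control-based bounds plus 3 SD, cut at about 20% in these data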
# Target sequence (O14672 214-748 limits assumed): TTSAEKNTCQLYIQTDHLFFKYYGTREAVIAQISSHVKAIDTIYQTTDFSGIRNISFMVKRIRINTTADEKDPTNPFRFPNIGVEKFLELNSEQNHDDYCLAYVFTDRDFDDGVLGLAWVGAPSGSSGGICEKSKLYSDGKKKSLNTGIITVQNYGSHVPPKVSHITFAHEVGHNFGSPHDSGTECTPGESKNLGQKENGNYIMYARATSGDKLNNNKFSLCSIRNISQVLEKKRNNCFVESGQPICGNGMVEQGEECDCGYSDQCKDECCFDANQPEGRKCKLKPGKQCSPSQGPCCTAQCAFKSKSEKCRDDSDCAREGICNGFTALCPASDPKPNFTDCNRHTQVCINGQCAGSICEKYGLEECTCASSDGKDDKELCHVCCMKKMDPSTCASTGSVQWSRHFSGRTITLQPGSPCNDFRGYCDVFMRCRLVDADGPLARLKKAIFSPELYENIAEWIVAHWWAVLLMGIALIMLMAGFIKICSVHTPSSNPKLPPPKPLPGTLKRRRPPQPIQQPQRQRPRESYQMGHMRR
# A3A conf = APOBEC3A deaminase inhibitors, retest, confirmation, selectivity assay for APOBEC3G inhibitor project, biochemical, single concentration, fluorescence readout | recombinant A3A, ssDNA deaminase UDG fluorescence assay | actives 63% (n = 1,400) | shares compounds with A3A deaminase | inhibition, % at 20 µM;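 active means inhibition reaching a set limit, 80% of the first screen's cutoff, at 20 µM in any replicate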
# UDG A3A counter = E. coli UDG inhibitors, confirmation, counter-screen for APOBEC3A inhibitor project, biochemical, single concentration, fluorescence, FAM/TAMRA oligo; inhibition, % at 20 µM; shares compounds with A3A deaminase; UDG counterscreen, FAM/TAMRA uracil oligo fluorescence; 1,000 tested, under 10 active; call rule not given here
# Numbers stand for hits; . = inactive; / = no result shown.
SMILES,A3A deaminase,ADAM17 inh,CendR NRP1 mod,A3G deaminase,ADAM10 inh,A3A conf,UDG A3A counter
COc1ccccc1NC(=O)OC1CC2CC1[C@H]1CCCCN1[C@H]2Cc1ccccc1 (stereo not given in full),/,.,/,/,.,/,/
O=[N+]([O-])c1ccc(C[n+]2cccc3ccccc32)cc1,43,.,.,.,.,53,.
COC(=O)[C@]12C[C@H](CC(=O)N3CCCCC3)C(=O)N(CCC3=CCCCC3)C1=C[C@H](COCc1ccccc1)O[C@@H]2C,/,.,/,/,.,/,/
O=C(Cn1nnc(-c2ccncc2)n1)Nc1ccc(Oc2ccccc2)cc1,/,.,/,/,.,/,/
CC(C)(C)c1ccc(NC(=O)c2ccc3c(c2)S(=O)(=O)c2ccccc2C3=O)cc1,43.8,.,.,.,.,.,.
O=[N+]([O-])c1ccccc1/C=C/C=N/Nc1nc(N2CCCCC2)nc(N2CCCCC2)n1,78,.,.,.,.,81,.
CC[n+]1cccc(-c2nc3ccccc3s2)c1,53,.,.,.,.,64,.
COc1cccc(-c2ccc(-c3noc(-c4cccs4)n3)c(OC)n2)c1,68,.,.,.,.,72,.
COC(=O)C1=C(C)N(C)C(=NCc2cccc(C(F)(F)F)c2)NC1c1cccc(Cl)c1 (stereo not given),/,.,/,/,.,/,/
C[C@]12CC[C@H](O)CC1=CCC1C2CC[C@@]2(C)C1CCC21OCCO1 (stereo not given in full),.,.,.,.,.,/,/
OCCN1CCN(c2ncnc3nc[nH]c23)CC1,51.3,.,.,.,.,.,.
CC(C)(C)NC(=O)C(=O)NNC(=O)COc1ccccc1,.,.,.,.,.,/,/
C[n+]1ccccc1/C=C/c1ccc([N+](=O)[O-])cc1,57.0,.,.,.,.,62.2,/
C=CCn1c(CCCNC(=O)CCC)nc2ccccc21,47.3,.,.,.,.,.,.
COc1ccc(C(=O)NCCCN2CCOCC2)cc1,71.6,.,.,.,.,.,.
Cn1cc(/C=N/NC(=O)c2cc3cc(Br)ccc3o2)c2ccccc21,52,.,.,.,.,58,.
CS(=O)(=O)c1ccc(C(=O)N2CC(=O)Nc3ccccc32)cc1,54.3,.,.,.,.,.,/
c1cc[n+](CCC[n+]2ccccc2)cc1,71,.,.,.,.,88,.
CCOC(=O)N1CCc2c(sc(NC(=O)CN3CCOCC3)c2C#N)C1,.,.,.,.,.,/,/
CC1CCN(C(=O)CCc2ccc(S(=O)(=O)NC(C)C)cc2)CC1,50.7,.,.,.,.,.,.
C[C@H]1[C@@H](OC(=O)NCc2ccccc2Cl)CC[C@@]23CCCN2C(=O)CCC[C@@H]13,/,.,/,/,.,/,/
COc1ccc(Cc2[nH]n3c(=O)cc(C)nc3c2-c2ccccc2)cc1,.,.,.,.,.,/,/
Nc1cc(-c2ccc(Cl)cc2)nn1S(=O)(=O)c1cccc2nsnc12,.,.,.,.,.,/,/
Nc1ccc(-c2nc3ccc([N+](=O)[O-])cc3[nH]2)cc1,.,.,.,.,.,/,/
S=c1[nH]nc(-c2n[nH]c3c2CCC3)n1N=Cc1ccc(Br)s1,/,.,/,/,.,/,/
Cc1cc(N2CCC(C)CC2)nc2ccccc12,/,.,/,/,.,/,/
C[N+](C)(C)CCCN(Cc1ccc2c(c1)OCO2)C(=O)NC1CCCCC1,56.3,.,.,.,.,72.3,.
CCOC(=O)COc1ccc(Br)cc1/C=C1\SC(N)=NC1=O,53,.,.,.,.,50,.

# Screens: PubChem BioAssay, several laboratories
